# Assay results: PubChem BioAssay AID588342 (National Center for Advancing Translational Sciences (NCATS), 2011)
# Screen size: about 360,000 compounds; about 25,000 (6.9%) were called active. Not shown: some 9% with an inconclusive outcome. This is one part of a sample in which actives are shown more often than they occur. Unmarked numbers belong to inactive results. Calls come from the whole dose curve; as a rule, active = well fitted inhibition curve with a large enough effect; inconclusive = small, poorly fitted or top-dose-only effect; inactive = flat fitted curve, though single readings scatter.
# Molecular target: Luciferin 4-monooxygenase (Photinus pyralis) (UniProt P08659)
# Assay: qHTS profiling assay for firefly luciferase inhibitor/activator using purifed enzyme and Km concentrations of substrates (counterscreen for miR-21 project); note: nearly all actives have a fitted effect of over 55% in size;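 for activity change, negative = inhibition: plate controls were vehicle for no effect and reference inhibitor for full effect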
# Conditions: purified FLuc, luminescence inhibition; series mostly up to 57.5 µM; activity change, negative = inhibition: at the top concentration
# Outline: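 Biochemical qHTS of compounds, final roughly 60 µM downward over six points, against 10 nM purified firefly luciferase using Km concentrations of substrates (10 uM D-luciferin, 10 uM ATP) in Tris acetate pH 7.5 buffer; luminescence output.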
# Potency is the fitted concentration of half-maximal effect.
# Luciferin 4-monooxygenase (Photinus pyralis), sequence (P08659 whole entry, looked up): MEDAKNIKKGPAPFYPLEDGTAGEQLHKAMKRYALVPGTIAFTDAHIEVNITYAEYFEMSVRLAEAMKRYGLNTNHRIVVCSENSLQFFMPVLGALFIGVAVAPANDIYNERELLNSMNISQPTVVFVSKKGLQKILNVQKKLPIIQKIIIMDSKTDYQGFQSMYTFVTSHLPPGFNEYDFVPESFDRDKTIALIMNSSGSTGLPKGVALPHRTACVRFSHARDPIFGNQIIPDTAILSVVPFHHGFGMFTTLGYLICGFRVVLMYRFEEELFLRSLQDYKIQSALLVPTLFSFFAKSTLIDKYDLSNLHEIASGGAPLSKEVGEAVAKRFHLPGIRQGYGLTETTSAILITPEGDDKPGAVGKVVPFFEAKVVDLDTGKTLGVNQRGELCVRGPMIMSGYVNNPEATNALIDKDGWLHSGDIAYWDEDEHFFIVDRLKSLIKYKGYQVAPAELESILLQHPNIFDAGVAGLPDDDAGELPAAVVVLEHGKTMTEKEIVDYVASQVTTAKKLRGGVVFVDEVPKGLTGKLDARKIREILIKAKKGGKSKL
SMILES,"activity change, negative = inhibition [%]",Potency
Cc1ccc(Cl)cc1N1CCN(C(=O)c2cccn3c(=O)c4cc(Cl)ccc4nc23)CC1,-2.45,
O=C(/C=C/c1ccccc1)c1ccccc1O,,3.38 µM (active)
COc1cc2nc(NCC(C)c3ccccc3)n3nc(-c4ccccc4)nc3c2cc1OC (stereo unspecified),0.207,
COc1ccc(Cl)cc1C(=O)OCC(=O)NCc1cccs1,-0.894,
Cc1cnc(CN(C)C(=O)C2CCC(=O)N(CCc3cccc(F)c3)C2)[nH]1 (stereo unspecified),0.959,
Cc1cccc(NC(=O)CSc2nc3[nH]ncc3c(=O)[nH]2)c1,-13.3,
COc1ccc(C2=CC(c3cccc(OC)c3)n3nnnc3N2)cc1 (stereo unspecified),-2.1,
O=C(NNc1ncnc2c1cnn2-c1ccccc1)c1ccco1,-1.66,
CCC1C=C(c2ccccc2)C=CN=C1N(CC)CC (stereo unspecified),0.24,
COc1ccccc1NC(=O)Cn1cnc2ccc(S(=O)(=O)N3CCC(C)CC3)cc2c1=O,-1.78,
CCCCc1ccc(NC(=O)CN2C(=O)NC(Cc3ccccc3)C2=O)cc1 (stereo unspecified),1.04,
COC(=O)C1[C@H]2SC(C)(C)C(C(=O)OC)N2C(=O)N1Cc1nc2ccccc2s1 (stereo partly specified),-2.91,
CCOc1ccc(OCC)c(Nc2nc3ccccc3n3nnnc23)c1,-4.04,
CCOc1ccc(CNC(=O)C2CCCN(S(=O)(=O)N(CC)c3ccc(OCC)cc3)C2)cc1 (stereo unspecified),-14.8,
COc1ccccc1N1CCN(/N=C\C(Br)=C\c2ccccc2)CC1,,16.9 µM (active)
COc1ccc(C(=O)N/N=C(\C)CC(=O)Nc2ccc(Cl)cn2)cc1,-14.9,
COc1cccc(NC(=O)CN(C)CC(=O)Nc2ccc3c(c2)CCC3)c1,-8.65,
COc1ccc(CCNC(=O)C(=O)NCC(c2ccco2)S(=O)(=O)c2cccs2)cc1OC (stereo unspecified),6.4,
C=Cc1ccc(Cn2c(C(=O)OC)cc3sc(C)cc32)cc1,0.642,
COc1ccc(N(CC(=O)NCCc2ccc(Cl)cc2)S(=O)(=O)c2c(C)nn(C)c2C)cc1,-0.382,
Cc1cccn2c(=O)c(C=O)c(Nc3ccc(S(N)(=O)=O)cc3)nc12,0.613,
COc1ccc(NS(=O)(=O)c2cccc(C(=O)NCCc3ccc(S(N)(=O)=O)cc3)c2)cc1,4.27,

SMILES,"activity change, negative = inhibition [%]",Potency
O=C(COc1ccc(Cl)cc1)Nc1ccccc1OCc1cc(=O)n2ccccc2n1,-16.9,
CCN(CCCNC(=O)Cn1ncc2c([nH]c3ccccc32)c1=O)c1cccc(C)c1,-2.09,
COc1ccc(C(=O)NCC2CCCCC2)cc1S(=O)(=O)N1CCCC1,-4.76,
Clc1ccc(-c2cc(-c3ccccn3)on2)c(Cl)c1,,0.0757 µM (active)
COc1ccc(OC)c(-c2nc(C(N)=O)c3c(n2)n(-c2ccc4c(c2)OCO4)c(=O)n3C)c1,1.35,
Cc1cc(NC(=O)CCS(=O)(=O)c2ccc(F)cc2)no1,2.43,
CCCN(CCC)C(=O)Cn1c(=O)n(-c2ccc(Cl)cc2)c(=O)c2c3c(sc21)CCCCC3,4.78,
Nc1ccc2nn(-c3ccc(Cl)cc3)nc2c1,,0.757 µM (active)
CCN(CC)c1ccc(C(=O)c2cnc(/N=C/N(C)C)s2)cc1,,16.9 µM (active)
COc1cc(CN2CC(C)CC(C)C2)cc([N+](=O)[O-])c1O (stereo unspecified),-0.254,
NC1=NC(c2cc(F)cc(F)c2)n2c(nc3ccccc32)N1 (stereo unspecified),-6.24,
COc1ccc(NC(=O)c2cn(-c3ccccc3)nc2SC)cc1,,15.1 µM (active)
CCOc1ccc(NC(=O)C2CCN(S(=O)(=O)c3cc(-c4noc(C)n4)ccc3C)CC2)cc1,1.53,
O=C(c1ccc2c(c1)N(Cc1ccccc1)C(=O)c1ccccc1S2(=O)=O)N1CCC(Cc2ccccc2)CC1,2.38,
Cc1cc(C)cc(NC(=O)Cc2csc(C)n2)c1,-10.2,
Cc1nc(N2CCOCC2)nc2c1CCCC2,-5.44,
CSc1ncc(C(=O)NCCCc2ccccc2)c(C)n1,-4.77,
COc1ccc(CCNC(=O)Cn2c(=O)n(-c3ccccc3)c(=O)c3c(C)c(C)sc32)cc1OC,-0.147,
O=C(NC1CC1)c1ccc(-c2ccccc2)cc1,,16.9 µM (active)
CCCCN(CC)CCCNC(=O)Cn1ncc2c([nH]c3ccc(C)cc32)c1=O,-6.5,
Cc1ccc(SCCC(=O)NCc2ccccn2)cc1,-0.446,
O=C(CCn1ccc2cc(S(=O)(=O)N3CCCC3)ccc21)NCc1cccc(Cl)c1,-7.4,

SMILES,"activity change, negative = inhibition [%]",Potency
COc1ccc(C(=O)CCC(=O)Nc2ccc(Cl)cc2)cc1,2.82,
COc1ccccc1-c1oc2ccccc2c1C#CCCCCO,-2.19,
COC(=O)c1ccccc1NC(=O)c1cc(-c2ccccc2O)no1,-15.2,
COc1ccc(OC)c(CNC(=O)CN2C(=O)CCn3nc(-c4cn(C)c5ccccc45)cc32)c1,0.0113,
Cc1ccc(-n2c(C)nnc2SCC(=O)NC2CC2)cc1,-4.89,
CCc1ccccc1NC(=O)c1ccc(F)c(S(=O)(=O)NC2CCCCCC2)c1,-2.22,
COc1ccc(/C=N/OCC(=O)N(Cc2ccccc2)c2ccccc2C(=O)O)cc1,1.35,
CC(C)Cc1nnc(NC(=O)CCc2ccccc2)s1,-15.7,
COc1ccc(N2CCN(S(=O)(=O)c3ccc(-c4coc(C)n4)cc3)CC2)cc1,3.39,
S=C(Nc1ccc2c(c1)OCO2)N1CCCC1,-19.1,
COc1ccc(C2C(=O)N(C3CCCCC3)CC(=O)N2Cc2ccccc2Cl)cc1OC (stereo unspecified),-7.49,
CC(CCCc1ccccc1)NC(=O)c1nn(-c2ccc(Cl)cc2)nc1CO (stereo unspecified),1.51,
CCc1cccc(NC(=O)CN(C)S(=O)(=O)c2ccc3[nH]c4c(c3c2)CCCC4)c1,-18.7,
CC(=O)CCC(=O)c1ccc2ccccc2c1,,26.9 µM (active)
COc1ccc2c(c1)CCc1c(C(=O)Nc3c(C)n(C)n(-c4ccccc4)c3=O)noc1-2,,23.9 µM (active)
Cc1ccc(CN2CCC(CNC(=O)c3cnn(-c4ccccc4Cl)c3C3CCN(C(=O)OC(C)(C)C)CC3)CC2)cc1,-4.29,
COc1ccc(-c2cc(-c3nc(-c4cc(OC)c(OC)c(OC)c4)no3)[nH]n2)c(OC)c1,4.6,
Nn1c(SCC(=O)Nc2nccs2)nnc1-c1ccco1,1.42,
COc1ccc(C(=O)/C=C/c2cccnc2)c(OC)c1,,19 µM (active)
COc1ccc(N2C(=O)CCC(C(=O)Nc3ccccn3)C2c2ccc(OC)c(OC)c2)cc1 (stereo unspecified),1.04,
O=C(NCCCN1CCOCC1)c1cc2c(s1)CCC2,3.35,
Cc1ccc(S(=O)(=O)NCCC(=O)NCc2ccc(Cl)cc2)cc1C,1.46,

SMILES,"activity change, negative = inhibition [%]",Potency
COc1ccc(/C=C/CN2CCN(Cc3ccc(C)cc3)C(CCO)C2)cc1 (stereo unspecified),-3.37,
CC(=O)NC(Cc1c[nH]c2ccccc12)C(=O)O (stereo unspecified),5.21,
O=C(Nc1cccn(Cc2ccccc2Cl)c1=O)NC1CCCCC1,,21.3 µM (active)
CCN(CC)S(=O)(=O)c1ccc(N2CCOCC2)c(NC(=O)C2COc3ccccc3O2)c1 (stereo unspecified),-2.19,
O=C(COC(=O)CNC(=O)c1ccco1)Nc1ccc(F)cc1,-0.0434,
Cc1cccc(NC(=O)CN2CCN(CC(=O)NCC3(N4CCCCC4)CCCCC3)CC2)c1C,6.22,
Cc1ccc(NC(=O)c2cc3ccccc3o2)cc1,,3.38 µM (active)
O=C(Nc1cccc([N+](=O)[O-])c1)c1ccc2c(c1)OCO2,,19 µM (active)
CN1CCN(C(=O)CCc2ncc(C(F)(F)F)cc2Cl)CC1,0.917,
O=C(N/N=C/c1cccc(O)c1)c1cc2c(ccc3ccccc32)o1,,10.7 µM (active)
COc1cc(C(c2c(NC(=O)c3ccco3)sc(C)c2C)N2CCOCC2)cc(OC)c1OC (stereo unspecified),-0.244,
Cc1ccccc1CN1CCC(CNC(=O)c2cc3ccc4cccnc4c3[nH]2)CC1,-4.76,
O=C(N/N=C/c1c(Cl)[nH]c2ccccc12)c1sc2ccccc2c1Cl,,19 µM (active)
NS(=O)(=O)c1ccc(Nc2nc(-c3ccccc3)cs2)cc1,,21.3 µM (active)
COc1ccc(OCc2cc(C(=O)NCC3(C)COC3)no2)c(Cl)c1,,19 µM (active)
COc1ccc(/C=C/c2nnc(NC(=O)C(C)C)s2)cc1,,2.69 µM (active)
Nc1cc(C(F)(F)F)ccc1N1CCOCC1,-1.06,
N/C(=N\OC(=O)N1c2ccccc2Sc2ccccc21)c1ccc(Br)cc1,-12.5,
Cc1cn(C)c(CC(=O)NCc2ccccc2)c1C(=O)O,-0.767,
Cc1ccc(-c2cc(C(=O)N3CCc4ccccc4C3)no2)cc1,,23.9 µM (active)
Cc1ccsc1-c1cc(C(=O)O)c2c(ccc3ccccc32)n1,,5.36 µM (active)
O=C(N/N=C/c1ccc([N+](=O)[O-])cc1)c1c[nH]c2ccccc12,-17.6,

SMILES,"activity change, negative = inhibition [%]",Potency
O=C(O)CCCCCCCCc1cn(CN2C(=O)c3ccccc3C2=O)nn1,-0.842,
Cc1cc(C(=O)N/N=C/c2cc([N+](=O)[O-])cc(C)c2O)n[nH]1,-0.645,
COc1ccc(N2CCN(C(=O)CSCc3nc(-c4ccccc4Cl)oc3C)CC2)cc1,-11.4,
Cc1ccc(CN2CCc3nc(N4CCN(C)CC4)ncc3C2)cc1,-1.97,
CCCc1cc(=O)[nH]c(SCc2cc(=O)oc3c(C)c(C)ccc23)n1,-14.4,
CCc1cccc(C)c1NC(=O)COC(=O)CC1CCCC1,0.287,
CCC(=O)N1CCc2cc(Br)cc(S(=O)(=O)CCC(=O)NCc3ccccc3OC)c21,-9.49,
c1ccc(-c2csc(N3CCc4ccccc4C3)n2)cc1,,12 µM (active)
CCc1ccccc1N(C)C(=O)C1CCCN(c2ncnc3onc(-c4ccc(F)cc4)c23)C1 (stereo unspecified),4.45,
CN(C)c1nnnn1-c1ccc(Cl)cc1,-2.83,
CCNS(=O)(=O)c1ccc(NC(=O)CSc2nc(-c3ccco3)cc(C(F)(F)F)n2)cc1,2.67,
CCc1cc2c(N3CCN(c4nnc(CC)s4)CC3)ncnc2s1,-1.27,
COc1ccc(-c2nc3sc(CCNS(=O)(=O)c4ccc(F)c(C)c4)c(C)n3n2)cc1,-19,
Nc1ccc(C(=O)N2CCN(S(=O)(=O)c3ccc(Cl)cc3)CC2)cc1[N+](=O)[O-],-0.246,
CCCSc1ncc(Cl)c(C(=O)Nc2c(C(=O)Nc3ccccc3)oc3ccccc23)n1,-1.02,
CCc1ccc(NS(=O)(=O)c2ccc3[nH]cc(C(=O)NCCc4cccc(C)c4)c(=O)c3c2)cc1,-6.98,
C/C(N)=C(/C#N)C(=O)COC(=O)CNS(=O)(=O)c1ccc(C)cc1,2.08,
COC1=C/C(=C/c2c(N)n3nc(CC(=O)N4CCOCC4)sc3nc2=O)C=CC1=O,-7.53,
